Screens as filed in PubChem.
ALDH1A1 block: ALDH1A1 (human) enzyme inhibition; AID 1030; 220,000 compounds, 7.3% hits; Potency, µM (highest dose often 75.3 µM), without a hit: top-dose activity, negative = inhibition, most hits filed as inhibitors; Purified ALDH1A1, NADH fluorescence, propionaldehyde substrate; active = well fitted inhibition curve with a large enough effect, not every such curve was filed as active; inconclusive = small, poorly fitted or top-dose-only effect, or another doubt; inactive = no such curve, though single readings can be large or run the other way;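 note: plate controls were no enzyme wells and a reference inhibitor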
Target sequence (P00352 whole entry, looked up): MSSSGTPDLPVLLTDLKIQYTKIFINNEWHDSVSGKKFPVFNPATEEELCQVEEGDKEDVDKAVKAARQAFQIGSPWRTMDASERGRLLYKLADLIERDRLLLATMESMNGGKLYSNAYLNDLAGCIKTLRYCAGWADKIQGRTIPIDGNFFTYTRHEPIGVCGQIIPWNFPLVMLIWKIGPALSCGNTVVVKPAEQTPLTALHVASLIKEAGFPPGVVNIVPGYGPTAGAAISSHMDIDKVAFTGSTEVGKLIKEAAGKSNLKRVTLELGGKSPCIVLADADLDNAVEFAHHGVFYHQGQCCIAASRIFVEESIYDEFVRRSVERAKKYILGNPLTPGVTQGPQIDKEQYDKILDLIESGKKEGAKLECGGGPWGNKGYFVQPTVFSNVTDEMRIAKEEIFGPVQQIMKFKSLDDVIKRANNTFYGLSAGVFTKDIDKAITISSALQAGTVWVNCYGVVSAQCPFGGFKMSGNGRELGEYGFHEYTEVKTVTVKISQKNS
KinaseGlo FLuc: counter-screen: inhibitors of Kinase-Glo firefly luciferase. Q27757. Kinase-Glo luciferase, ATP luminescence, 8 min. Potency, µM (titrated, usually from 38.3 µM), inactives show top-dose activity change, negative = inhibition, hits mostly inhibitors. 200,000 compounds, 0.28% hits; note: % is set by controls: 0 for no effect and ±100 for the full control effect; nearly all actives have a fitted effect of over 60% in size
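Compound is pinned into ATP-containing buffer (10 uM ATP, imidazole pH 7.2, 7 mM MgCl2). Kinase-Glo luciferase reagent is then added. Light output is recorded following an 8-min room-temperature incubation.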
HttQ103 aggreg: inhibitors of mutant huntingtin aggregate formation in PC12 cells | PC12 HttQ103-GFP aggregates, Acumen cytometry, 40 h | Potency, µM (highest dose often 46.1 µM), inactives show at the highest dose activity change, negative = inhibition, actives largely listed as inhibitors | 220,000 compounds, 1.1% hits | AID 1688; note: % is set by controls: 0 for no effect and ±100 for the full control effect; nearly all actives have a fitted effect of over 60% in size
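Using laser scanning cytometry, GFP-positive aggregates were counted after lysis of PC12 cells induced with 100 nM tebufenozide to express HTT exon 1 Q103–GFP. Compounds were tested in titration.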
Lamin A splicing: modulators of lamin A splicing | HeLa LMNA splicing GFP/RFP minigene ratio, 48 h | Potency, µM (highest dose often 46.1 µM), without a hit: at the top dose ratio change, negative = inhibition, usual class: inhibitors | 200,000 compounds, 0.01% hits; active = well fitted inhibition curve with a large enough effect in the signal ratio, with a control signal flat, not every such curve was filed as active; inconclusive = small, poorly fitted or top-dose-only effect, or effect the other way, or a change in a side signal; the % refers to the signal ratio; note: % is set by controls: 0 for no effect and ±100 for the full control effect
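S3 HeLa cells stably expressing lamin A-EGFP splicing minigene plus DsRed2, 600 cells/well, 48 h compound exposure at 37C. Laser-scanning cytometry; analysed as GFP (500-530 nm)/RFP (575-640 nm) total intensity ratio; 0.5% DMSO vehicle.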
HPGD inh: inhibitors of human 15-hydroxyprostaglandin dehydrogenase (HPGD); AID 894; 150,000 compounds, 4.3% hits; P15428; Potency, µM, inactives show top-dose activity change, negative = inhibition, most hits filed as inhibitors; purified HPGD, NADH fluorescence kinetic, PGE2 substrate; active = well fitted inhibition curve with a large enough effect, not every such curve was filed as active; inconclusive = small, poorly fitted or top-dose-only effect, or another doubt; inactive = no such curve, though single readings can be large or run the other way; note: % is set by controls: 0 for no effect and ±100 for the full control effect
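NADH formation kinetics: reaction with 30 uM PGE2 and 1 mM NAD+ (final), 20 nM enzyme, Tris-HCl pH 8 with Tween 20, after 15 min compound preincubation at room temperature. Fluorescence change, last versus first of five reads.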
HTT ATP protect: protects HTT-Q103 PC12 cells, measured by ATP | Potency, µM (doses to about 56.4 µM), for inactives: cytoprotection (ATP increase), most hits filed as activators | PC12 HTT-Q103 induced, cytoprotection, ATP luminescence, 40 h | 230,000 compounds, 0.14% hits; note: % of control where 0% means no effect; nearly all actives have a fitted effect of over 45% in size
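PC12 cells with ecdysone-inducible HTT exon 1 Q103-GFP, induced with 100 nM tebufenozide and co-treated with library compounds in a dose series (1536-well, 1500 cells/well). Cytoprotection read as ATP content by ATPlite luminescence.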
An asterisk follows results filed as active; ? = inconclusive; · = no result shown; [ ] = dose if it differs, or a comment. Rows were chosen to be rich in hits. Some 9% of all compounds tested hit in one or more screens of this group. Unless noted, calls come from the whole dose curve; as a rule, active = well fitted curve in the direction sought with a large enough effect; inconclusive = small, poorly fitted or top-dose-only effect, or another doubt; inactive = no such curve, though single readings can be large; an effect the other way counts as inactive or inconclusive. Potency is the fitted concentration of half-maximal effect.

SMILES | ALDH1A1 block | KinaseGlo FLuc | HttQ103 aggreg | Lamin A splicing | HPGD inh | HTT ATP protect
CCOc1ccc2nc(SC3CC(=O)N(c4ccc(OC)cc4OC)C3=O)sc2c1 (configuration not stated) | 25µM* | -5% | · | ? | · | ·
COc1ccc(-c2cc(CNC(=O)CN(C)Cc3ccccc3)on2)cc1 | 4% | 0% | -4% | ? | 25µM* | -5%
Cc1nc(-c2ccc(C(F)(F)F)cc2)sc1C(=O)NN | 1.1µM* | · | 5%[9.22 µM] | · | · | -14%[10 µM]
O=C(CNc1ccccc1)Nc1ccc(F)cc1 | 14µM* | -4% | 1% | ? | -16% | -8%[0.074 µM]
CS(=O)(=O)N(CC(=O)N1CCN(Cc2ccc3c(c2)OCO3)CC1)Cc1ccc(Cl)cc1 | 3% | 4% | 6%[9.22 µM] | ? | -14% | ?
O=C(C[n+]1ccccc1)Nc1c(Cl)cc(Cl)cc1Cl | 7.9µM* | -9% | 8%[9.22 µM] | · | · | 25%[10 µM]
CCOc1cccc(C(=O)NC(=S)Nc2ccc(N3CCCC3)cc2)c1 | 7.1µM* | -1% | 15% | -7% | -6% | -7%[10 µM]
CCCCC(=O)Nc1nnnn1CCC | 9% | -2% | -2% | 3% | -1% | ·
NS(=O)(=O)c1ccc(CCNC(=O)c2ccc3nc4ccc(Cl)cc4c(=O)n3c2)cc1 | ? | -3% | -22% | -2%[46 µM] | · | -3%[10 µM]
CC(NC(=O)c1ccccc1NC(=O)c1ccco1)c1ccccc1 (configuration not stated) | -8% | 4% | -11% | 6% | -6% | 9%[10 µM]
O=C(CCc1ccccc1)NC(c1cccs1)c1cc(Cl)c2cccnc2c1O (configuration not stated) | ? | 6% | -13%[9.22 µM] | · | · | -59%[10 µM]
COc1cc(OC)c(C2CC(=O)N3CN(c4ccc(C)cc4)CSC3=C2C#N)cc1OC (configuration not stated) | 7.9µM* | 1% | 10% | 2% | 7.1µM* | -34%[0.074 µM]
C=C(C)CSc1nnc2n(Cc3ccccc3)c(=O)c3c4c(sc3n12)CCC4 | -4% | -5% | 4% | -13% | -11% | -5%
C/C(=N\NS(=O)(=O)c1ccc(C)cc1)c1ccc(Br)s1 | ? | 7% | -6%[1.84 µM] | 6% | -10% | ?
Cc1cc(SCC(=O)N/N=C/c2ccc(O)cc2O)c(C)cc1Br | -7% | -3% | 7.9µM* | ? | 20µM* | -26%
O=C(CN1C(=O)C2CC=CCC2C1=O)Nc1ccc(S(=O)(=O)Nc2ncccn2)cc1 (configuration not stated) | · | · | -6%[9.22 µM] | · | · | 23%[10 µM]
Cn1c(N)c(C(=O)COC(=O)c2cc(-c3ccco3)nc3ccccc23)c(=O)n(Cc2ccccc2)c1=O | ? | 1% | 32% | 4% | ? | 10µM*
COc1ccc(CNC(=O)OCCN2CCN(Cc3ccccc3)CCC2=O)cc1 | ? | -1% | 7% | -3% | -5% | ·
O=S(=O)(Cc1ccccc1)/C1=C(\N2CCOCC2)CCCCCC1 | 13µM* | 10% | -1% | ? | -9% | -8%[0.074 µM]
COc1ccc(C(=O)NCC(=O)OCC(=O)NCc2cccs2)cc1 | ? | 5% | 0% | 6%[46 µM] | · | -13%
CC1CCC2(CC1)NC(=O)N(CC(=O)NC(=O)Nc1ccc3c(c1)OCCO3)C2=O (configuration not stated) | · | · | -3%[9.22 µM] | · | · | -2%[10 µM]
CNc1nc(-c2ccc([N+](=O)[O-])cc2)cs1 | 6% | -4% | 7% | -8% | -11% | -8%
Cc1ccccc1Nc1nc(N)nc(CSc2ccc(F)cc2)n1 | 3% | · | 10% | · | · | -39%
Clc1cccc2sc(N3CCCCC3)nc12 | -2% | -1% | -18% | 23% | ? | 12%
COc1ccc(C2SCC(C(=O)O)N2C(C)=O)cc1OC (configuration not stated) | -7% | -1% | -4% | 3% | -10% | 5%
SMILES | ALDH1A1 block | KinaseGlo FLuc | HttQ103 aggreg | Lamin A splicing | HPGD inh | HTT ATP protect
CCOC(=O)C1C(=O)C=C(c2ccc(C)cc2)CC1c1cccc([N+](=O)[O-])c1 (configuration not stated) | 2.5µM* | · | -15% | ? | · | -18%[10 µM]
COc1ccc(NC(=S)N2CCC(C(=O)c3ccc(F)cc3)CC2)c(OC)c1 | 1% | 3% | -11% | 2%[46 µM] | · | -37%
COc1ccc(C(=O)CSc2nnc(NC(=O)C3CC(=O)N(c4ccccc4C)C3)s2)cc1 (configuration not stated) | 11µM* | 4% | 13% | -12% | -12% | 2%[10 µM]
Cc1cc(C)nc(N(C#N)Cc2ccc([N+](=O)[O-])cc2)n1 | 1% | 1% | 9%[9.22 µM] | · | · | 11%[10 µM]
Cc1ccc(NC(=O)Cn2c(O)c(N=NC(=O)c3cc([N+](=O)[O-])ccc3O)c3ccccc32)cc1 | · | · | ? | · | · | -81%[10 µM]
O=C(O)/C=C\C(=O)Nc1ccc(Oc2ccccc2)cc1 | 11µM* | -3% | -11% | 7% | -18% | -21%
CCn1c(C(=O)NCc2ccccn2)cc2sccc21 | 6% | -1% | -14% | -7% | 18µM* | 10%[10 µM]
COc1ccc(C)cc1NC(=O)C(=O)N1CCCC1 | · | · | 2%[9.22 µM] | · | · | 15%[10 µM]
CCc1ccc(-n2c(=O)c3c(C)c(C(=O)N(C)C)sc3n(Cc3cccc(C)c3)c2=O)cc1 | · | · | · | 10%[46 µM] | · | ·
CCOC(=O)c1sc(NC(=O)C2C3C=CC(C3)C2C(=O)O)nc1C (configuration not stated) | 0.5µM* | 0% | -7% | 12% | -16% | -5%
CSc1nc2nc3c(cc2c(=O)n1-c1cccc(C)c1)COC(C)(C)C3 | 3.5µM* | · | -15%[9.22 µM] | · | · | -5%[10 µM]
